Assay outcomes: PubChem, National Center for Advancing Translational Sciences (NCATS)
This is a sample that favours compounds with a hit; in the whole collection about 6.2% have one here.
HCMV inh: human cytomegalovirus inhibition; HFF cells, HCMV-luciferase reporter, 72 h; stronger effect = lower value; activity change, negative = inhibition, % at 57.5 µM; 410,000 compounds, 4.5% hits; in the data active = activity change below about -60%; inconclusive = no clear call, values can overlap the other calls; inactive = above about -39%
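Luciferase read-out from HCMV-luciferase-infected HFFs (MOI 1 PFU/cell) 72 h post infection at 37C; compounds added after 16 h cell attachment; activity normalized between buffer-only basal and Salinomycin (10uM) inhibitor controls.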
MARV entry inh: blocks Marburg virus binding to or entry into cells; Marburg virus pseudotyped entry inhibition, cell reporter; Potency, µM (top dose mostly 37.8 µM), for inactives: at the top dose activity change, negative = inhibition, actives largely listed as inhibitors; 300,000 compounds, 1.8% hits; AID 540276; calls by dose curve; tested in HEK293 cells; note: potency is the fitted concentration of half-maximal effect
FMDV inh: blocks foot and mouth disease virus; 410,000 compounds, 1.2% hits; FMDV antiviral cell-based qHTS; Potency, µM (titrated, usually from 57.9 µM), for inactives: at the top dose activity change, negative = inhibition, usual class: inhibitors; calls by dose curve; tested in HEK293T cells; note: read-out not given here; potency is the fitted concentration of half-maximal effect; nearly all actives have a fitted effect of over 45% in size
Lassa entry inh: blocks Lassa virus binding to or entry into cells. AID 540256. Lassa virus pseudotype entry inhibition, cell reporter. 300,000 compounds, 1.2% hits. Potency, µM (series often up to 37.9 µM), for inactives: at the top dose activity change, negative = inhibition, actives largely listed as inhibitors; calls by dose curve; tested in HEK293 cells; note: potency is the fitted concentration of half-maximal effect; nearly all actives have a fitted effect of over 50% in size
An asterisk follows results filed as active; u = inconclusive; x = not tested or not shown; [ ] = another dose, or the depositor's remark. % is set by controls: 0 for no effect and ±100 for the full control effect.

SMILES | HCMV inh | MARV entry inh | FMDV inh | Lassa entry inh
Cc1ccc(Nc2cc(C)nc3ccccc23)c(C)c1 | u | 10µM* | u | -9%
c1ccc(-c2c[n+]3c(n2-c2ccccc2)CCC3)cc1 | -37 | x | u | x
Cc1ccc(COC(=O)c2cc(S(=O)(=O)N3CCCCC3)ccc2N2CCOCC2)cc1 | -27 | u | u | 7.1µM*
COC(=O)C1=C(C)N(Cc2cccc(C(F)(F)F)c2)C(=NCc2cc(OC)c(OC)c(OC)c2)NC1CCc1ccccc1 (stereo not given) | 37 | x | x | x
Cc1cccc(N2CCN(C(=O)CC(NC(=O)c3ccccc3)c3ccccc3)CC2C)c1 (stereo not given) | -66* | u | u | u
Cc1ccc(N(CC(=O)NCCc2ccccc2)C(=O)c2csnn2)cc1 | -88* | -8%[46.1 µM] | 3% | -13%[46.1 µM]
O=C(CSC1=Nc2ccccc2C2=NC(Cc3ccccc3)C(=O)N12)Nc1cccc(Cl)c1 (stereo not given) | -72* | x | -24% | u
Fc1ccc(C(OCCN2CCCC2)c2ccc(F)cc2)cc1 | -25 | u | -24% | -19%
Cc1nnsc1C(=O)N/N=C/c1c(F)cccc1Cl | u | 4%[46.1 µM] | 8% | x
COC(=O)C1=C(C)N(Cc2cccc(C(F)(F)F)c2)C(=NCc2ccc(OC)cc2)NC1c1cccc(C(F)(F)F)c1 (stereo not given) | -99* | x | x | x
Cc1c2ccncc2cc2c1[nH]c1ccccc12 | u | u | 4% | -29%[46.1 µM]
O=C(Nc1ccc(Oc2ccccc2)cc1)C1CCN(c2c3c(nc4ncnn24)CCC3)CC1 | -101* | u | 8.9µM* | 21µM*
Oc1cc(-c2nc3ccccc3s2)cc2c1OCCN(Cc1cccn1-c1ccccn1)C2 | x | x | 16% | x
COc1ccc(C(=O)/C=C/c2ccccc2)c(O)c1 | -106* | x | -1% | x
Brc1cccc(-c2nnc(CN3CCN(c4ccccn4)CC3)o2)c1 | 7 | 5%[46.1 µM] | -8% | 2%[46.1 µM]
Cc1ccc(S(=O)(=O)N/N=C/c2cccn2-c2ccc(Cl)cc2)cc1 | -22 | 3% | 65% | u
CC(C)c1ccc(C(=O)NC2=NCCS2)cc1 | 68 | 7.3µM* | -13% | 16µM*
COc1ccc(OCC(=O)Nc2nccs2)cc1 | 20 | u | -64% | u
Cc1cccc(S(=O)(=O)c2c(N)n(/N=C/c3ccco3)c3nc4ccccc4nc23)c1 | -28 | u | 20% | -22%
COc1ccc(C2=NCC(C)n3nc4ccccc4c32)cc1 (stereo not given) | 9 | x | x | x
CNc1ccc2ncc(-c3ccc(OC)c(OC)c3)n2n1 | -83* | x | -4% | x
Cc1cc(C)n(-c2nnc(Nc3ccc(C)c(Cl)c3)c3ccccc23)n1 | -98* | -4%[46.1 µM] | 0% | 3%[46.1 µM]
CC(Oc1ccc(Br)cc1)C(=O)Nc1cc(Cl)ccc1N1CCN(C)CC1 (stereo not given) | -4 | 8.9µM* | -10% | u
COc1ccc2[nH]cc(C(=O)CN(C)C)c2c1 | 39 | x | -17% | x
Cc1c(C(=O)c2ccccc2)c2ccccn2c1CCc1ccccn1 | -12 | u | -23% | u
SMILES | HCMV inh | MARV entry inh | FMDV inh | Lassa entry inh
Cc1cccc(NC(=O)CSc2cc(C(=O)c3nccn3C)c3ccccc3n2)c1 | 10 | 6% | 0% | u
CN(C)c1ccc(/C=N/N=C/c2ccccc2O)cc1 | -11 | 5.6µM* | -62% | u
CSc1ncccc1C(=O)N1CCN(S(=O)(=O)c2ccc3ccccc3c2)CC1 | -83* | x | 0% | x
O=C(NNc1ccc([N+](=O)[O-])cc1)c1ccccc1Cl | -86* | x | 4% | x
Cc1ccc(-c2ccnc(-n3ncc(C(=O)N4CCCCC4c4cccnc4)c3C3CC3)n2)o1 (stereo not given) | x | x | -10% | x
COc1cccc(C(=O)Nc2ccc(NC(=O)c3ccc(C(C)(C)C)cc3)cc2)c1 | -97* | x | -21% | 6%[46.1 µM]
CC(C)(C)S(=O)(=O)N1C[C@@H]2CC(=O)C=C2[C@H]1CCO | 5 | x | x | x
COc1ccc(NC(=O)c2ccc([N+](=O)[O-])s2)c([N+](=O)[O-])c1 | -85* | x | 35% | x
CC(=O)Nc1ccc(Nc2nc(-c3ccccc3)nc3ccccc23)cc1 | -94* | u | u | u
COc1ccccc1-c1cncnc1NCCNC(C)=O | x | x | -10% | x
Cc1cc(OCC(=O)Nc2ccc(-c3nc4cc(Cl)ccc4o3)cc2)cc(C)c1Cl | 17 | x | 17% | u
CC1CCN(C(=O)c2cc(Cl)ccc2NC(=O)c2ccco2)CC1 | -60* | -9%[46.1 µM] | 17% | x
COc1ccccc1C1CN(CC(=O)N[C@H]2CCCCNC2=O)Cc2ccccc2O1 (stereo not given in full) | x | x | -6% | x
COc1ccccc1-n1ccnc1SCC(=O)NC1CCCC1 | 63 | 5%[46.1 µM] | -7% | x
